# From PubChem BioAssay
# How the values were obtained:
# PEG-3 [1] = molecular target: PEG-3 (UniProt Q6IN02); assay: inhibition of PEG-3 promoter-driven reporter – cell-based, HeLa, luciferase, CREF/GAPDH counter-screen panel, dose response (AID 624167); settings: CREF/GAPDH counter-screens; HeLa PEG-Prom luciferase reporter, overnight, run 1, dose range 1, at 100 µM (top of the series) unless noted
# PEG-3 [2] = molecular target: PEG-3 (UniProt Q6IN02); assay: as above; settings: CREF/GAPDH counter-screens; HeLa PEG-Prom luciferase reporter, overnight, run 2, dose range 1, at 100 µM (top of the series) unless noted
# [3] = NFkB reporter suppression in cystic fibrosis bronchial cells – cell-based, uHTS hits, panel, cytotoxicity readout, dose response (AID 624344); settings: CF bronchial epithelial cells, PAF-induced NFkB reporter inhibition, with PAF, run 1; at 79 µM (top of the series) unless noted
# [4] = as above; settings: CF bronchial epithelial cells, PAF-induced NFkB reporter inhibition, with PAF, run 2; at 79 µM (top of the series) unless noted
# Rat fibroblasts (CREF) [5] = assay: inhibition of PEG-3 promoter-driven reporter – cell-based, HeLa, luciferase, CREF/GAPDH counter-screen panel, dose response (AID 624167); settings: CREF/GAPDH counter-screens; run 1, dose range 1, at 100 µM (top of the series)
# Rat fibroblasts (CREF) [6] = assay: as above; settings: CREF/GAPDH counter-screens; run 2, dose range 1, at 100 µM (top of the series)
# [7] = molecular target: Tumor necrosis factor receptor superfamily member 10B (Homo sapiens) (UniProt O14763); assay: viability loss of caspase-8 NB7 cells with TRAIL – with/without TRAIL, luminescence panel, confirmation (AID 651596); settings: NB7 neuroblastoma + caspase-8, TRAIL sensitization, NB7 Caspase-8, with TRAIL, mean of runs, at 10 µM, stronger effect = higher value
# [8] = as above; settings: NB7 neuroblastoma + caspase-8, without TRAIL, NB7 Caspase-8, without TRAIL, mean of runs, at 10 µM
# [9] = molecular target: Tumor necrosis factor receptor superfamily member 10B (Homo sapiens) (UniProt O14763); assay: compound enhancement of TRAIL-induced cell killing – NB7 cells plus caspase-8, luminescence, panel, dose response (AID 652002); settings: NB7 neuroblastoma +caspase-8, TRAIL sensitization, luminescence viability, NB7+Caspase-8, with TRAIL, run 1; at 12.5 µM (top of the series)
# [10] = molecular target: Tumor necrosis factor receptor superfamily member 10B (Homo sapiens) (UniProt O14763); assay: as above; settings: NB7 neuroblastoma +caspase-8, TRAIL sensitization, luminescence viability, NB7+Caspase-8, with TRAIL, run 2; at 12.5 µM (top of the series)
# [11] = as above; settings: NB7 neuroblastoma +caspase-8, no TRAIL, compound-alone cytotoxicity counter-screen, luminescence viability, NB7+Caspase-8, run 1; at 12.5 µM (top of the series) unless noted
# [12] = as above; settings: NB7 neuroblastoma +caspase-8, no TRAIL, compound-alone cytotoxicity counter-screen, luminescence viability, NB7+Caspase-8, run 2; at 12.5 µM (top of the series) unless noted
# PEG-3, sequence (Q6IN02 whole entry, looked up): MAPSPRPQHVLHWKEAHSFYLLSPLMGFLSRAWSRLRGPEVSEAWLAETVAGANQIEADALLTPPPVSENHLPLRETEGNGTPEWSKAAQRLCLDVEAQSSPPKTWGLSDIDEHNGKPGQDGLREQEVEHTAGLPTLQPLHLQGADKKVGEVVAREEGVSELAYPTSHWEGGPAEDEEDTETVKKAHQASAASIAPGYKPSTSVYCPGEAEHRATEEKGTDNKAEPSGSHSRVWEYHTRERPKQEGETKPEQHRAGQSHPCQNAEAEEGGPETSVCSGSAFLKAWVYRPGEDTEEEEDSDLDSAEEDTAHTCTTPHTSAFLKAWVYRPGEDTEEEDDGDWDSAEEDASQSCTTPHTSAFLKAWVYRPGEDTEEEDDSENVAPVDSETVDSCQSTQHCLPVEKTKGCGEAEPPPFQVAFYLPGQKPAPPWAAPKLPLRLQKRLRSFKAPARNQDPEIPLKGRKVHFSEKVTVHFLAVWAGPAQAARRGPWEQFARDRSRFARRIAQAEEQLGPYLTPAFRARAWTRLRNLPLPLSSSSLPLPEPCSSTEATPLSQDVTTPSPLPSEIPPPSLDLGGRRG
# Tumor necrosis factor receptor superfamily member 10B (Homo sapiens), sequence (O14763 whole entry, looked up): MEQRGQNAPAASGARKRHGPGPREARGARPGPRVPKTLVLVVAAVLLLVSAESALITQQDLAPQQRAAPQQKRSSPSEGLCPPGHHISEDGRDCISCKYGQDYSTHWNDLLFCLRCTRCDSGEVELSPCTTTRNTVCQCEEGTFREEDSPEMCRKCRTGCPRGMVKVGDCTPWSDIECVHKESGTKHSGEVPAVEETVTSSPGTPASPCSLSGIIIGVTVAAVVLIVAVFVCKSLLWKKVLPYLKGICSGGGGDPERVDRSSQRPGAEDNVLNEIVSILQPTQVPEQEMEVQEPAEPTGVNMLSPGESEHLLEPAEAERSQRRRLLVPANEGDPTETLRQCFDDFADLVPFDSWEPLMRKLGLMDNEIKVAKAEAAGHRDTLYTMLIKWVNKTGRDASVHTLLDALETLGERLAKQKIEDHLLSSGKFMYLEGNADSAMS
compound,measurement,setting,value
O=S(=O)(Nc1cccc2cccnc12)c1ccccc1,inhibition,PEG-3 [1],81.7%
same,inhibition,PEG-3 [2],97.7%
same,inhibition,[3],102%
same,inhibition,[4],109%
COc1ccc(C(C(=O)NCC2CCCO2)N(Cc2cccs2)C(=O)c2snc(C(N)=O)c2N)cc1 (configuration not stated),inhibition,PEG-3 [1],47.8%
same,inhibition,PEG-3 [2],28.4%
same,inhibition,[3],109%
same,inhibition,[4],101%
O=C(c1ccc(Cl)cc1)N1CCCCC(Sc2nnc(-c3ccc4c(c3)OCO4)o2)C1=O (configuration not stated),inhibition,PEG-3 [1],93.2%
same,inhibition,PEG-3 [2],67.1%
same,inhibition,Rat fibroblasts (CREF) [5],98%
same,inhibition,Rat fibroblasts (CREF) [6],85.5%
same,activity,[7],75.8%
same,activity,[8],72.6%
CN(C)c1ccc(C(C(=O)NCc2ccccc2)N(Cc2ccco2)C(=O)c2snc(C(N)=O)c2N)cc1 (configuration not stated),inhibition,PEG-3 [1],21.1%
same,inhibition,PEG-3 [2],29.3%
same,inhibition,[3],109%
same,inhibition,[4],104%
Cc1ccc(C(=O)NCCc2cccs2)cc1,inhibition,PEG-3 [1],92.3%
same,inhibition,PEG-3 [2],49.8%
same,activity,[7],76.6%
same,activity,[8],75.8%
COc1ccc(Nc2nc(-c3ccccc3)nc3ccccc23)cc1S(=O)(=O)N1CCOCC1,inhibition,PEG-3 [1],61.7%
same,inhibition,PEG-3 [2],59.1%
same,inhibition,[3],97.7%
same,inhibition,[4],106%
same,activity,[7],33%
same,activity,[8],25.6%
Cc1ccc2nc(NC(=O)c3ccccn3)sc2c1,inhibition,PEG-3 [1],99.4%
same,inhibition,PEG-3 [2],98.6%
same,inhibition,Rat fibroblasts (CREF) [5],94.5%
same,inhibition,Rat fibroblasts (CREF) [6],95.5%
same,activity,[7],94%
same,activity,[8],93.7%
COc1cccc(CN(C)C(=O)C(CCSC)NS(=O)(=O)c2ccc3c(c2)OCCO3)c1OC (configuration not stated),inhibition,PEG-3 [1],73.9%
same,inhibition,PEG-3 [2],99.1%
same,inhibition,[3],110%
same,inhibition,[4],106%
O=C(NC1CCCCC1)C(c1cccnc1)N(C(=O)CCl)c1cccc(Cl)c1 (configuration not stated),inhibition,PEG-3 [1],97.7%
same,inhibition,PEG-3 [2],102%
same,activity,[7],99.3%
same,activity,[8],99.5%
CS(=O)(=O)c1ccc2nc(NC(=O)CCS(=O)(=O)c3ccccc3)sc2c1,inhibition,PEG-3 [1],85%
same,inhibition,PEG-3 [2],92.7%
same,inhibition,[3],98.1%
same,inhibition,[4],97.7%
COCCn1c(C)cc(C2=NNC(=NC3CC3)SC2)c1C,inhibition,PEG-3 [1],99.2%
same,inhibition,PEG-3 [2],101%
same,activity,[7],91.5%
same,activity,[8],90.3%
FC(F)Sc1ccc(NC(=S)NC(c2ccccc2)c2ccccc2)cc1,inhibition,PEG-3 [1],99.8%
same,inhibition,PEG-3 [2],96.5%
same,inhibition,[3],116%
same,inhibition,[4],103%
CCc1nccn1C(=O)c1cnn2c(C(F)F)cc(-c3ccc(C)cc3)nc12,inhibition,PEG-3 [1],99.1%
same,inhibition,PEG-3 [2],102%
same,inhibition,[3],102%
same,inhibition,[4],115%
Cc1cnc(NC(=O)C2CC(=O)N(c3cccc(Cl)c3)C2)s1 (configuration not stated),inhibition,PEG-3 [1],97.7%
same,inhibition,PEG-3 [2],87.8%
same,inhibition,[3],94.9%
same,inhibition,[4],116%
Clc1cccc(-c2nc(-c3ccccn3)no2)c1,inhibition,PEG-3 [1],89.2%
same,inhibition,PEG-3 [2],92.5%
same,inhibition,Rat fibroblasts (CREF) [5],96.4%
same,inhibition,Rat fibroblasts (CREF) [6],94.4%
same,activity,[7],84.3%
same,activity,[8],82.3%
Cc1cccc(-n2ncc3c(N(C)C4CCCCC4)ncnc32)c1,inhibition,PEG-3 [1],89%
same,inhibition,PEG-3 [2],91.4%
same,activity,[7],89.4%
same,activity,[8],88%
COc1cccc(-c2nnc3n2N=C(C(C)(C)C)CS3)c1,inhibition,PEG-3 [1],98.1%
same,inhibition,PEG-3 [2],99%
same,inhibition,[3],105%
same,inhibition,[4],114%
C(=NN1CCCCCC1)c1ccc2ccccc2n1,inhibition,PEG-3 [1],102%
same,inhibition,PEG-3 [2],101%
same,inhibition,Rat fibroblasts (CREF) [5],101%
same,inhibition,Rat fibroblasts (CREF) [6],100%
same,activity,[7],95.4%
same,activity,[8],94.3%
CCOc1cccc2sc(N(CCCN(C)C)C(=O)c3ccc(S(=O)(=O)N(C)Cc4ccccc4)cc3)nc12,inhibition,PEG-3 [1],99.3%
same,inhibition,PEG-3 [2],101%
same,activity,[7],28.6%
same,activity,[8],-0.65%
COc1cc(NC(=O)c2c(F)c(F)c(F)c(F)c2F)c(OC)cc1Cl,inhibition,PEG-3 [1],99.8%
same,inhibition,PEG-3 [2],96.5%
same,activity,[7],85.1%
same,activity,[8],64.5%
CCN1CCN(c2ccc(S(=O)(=O)N3CCOCC3)cc2NC(=O)/C=C/c2ccc([N+](=O)[O-])cc2)CC1,inhibition,PEG-3 [1],100%
same,inhibition,PEG-3 [2],89.1%
same,activity,[7],50.9%
same,activity,[8],62.1%
NC(=O)c1nsc(C(=O)N(c2ccccc2F)C(C(=O)NCc2ccc(F)cc2)c2ccc(O)cc2)c1N (configuration not stated),inhibition,PEG-3 [1],101%
same,inhibition,PEG-3 [2],99.2%
same,inhibition,[3],106%
same,inhibition,[4],98.8%
CCOC(=O)c1c(C)[nH]c(C(=O)OCC(=O)Nc2sccc2C(N)=O)c1C,inhibition,PEG-3 [1],76.2%
same,inhibition,PEG-3 [2],101%
same,activity,[7],69.8%
same,activity,[8],62.2%
O=C1CCCCC1Sc1nnc(-c2ccc3c(c2)OCO3)o1 (configuration not stated),inhibition,PEG-3 [1],98.4%
same,inhibition,PEG-3 [2],95%
same,inhibition,Rat fibroblasts (CREF) [5],95%
same,inhibition,Rat fibroblasts (CREF) [6],94.3%
same,activity,[7],48.4%
same,activity,[8],35.9%
same,"activity, % sensitization",[9],19.6%
same,"activity, % sensitization",[10],16.8%
same,"activity, % sensitization",[11],29.8%
same,"activity, % sensitization",[12],21.7%
CCCC(=O)N1CCCC(c2cc(C(=O)Nc3ccccc3)no2)C1 (configuration not stated),inhibition,PEG-3 [1],85.5%
same,inhibition,PEG-3 [2],90.8%
same,activity,[7],52.6%
same,activity,[8],37.5%
CNc1ccc2ncc(-c3ccc(OC)c(OC)c3)n2n1,inhibition,[3],106%
same,inhibition,[4],118%
CN1CCN(S(=O)(=O)c2ccc(Sc3nnnn3-c3ccccc3)c([N+](=O)[O-])c2)CC1,inhibition,[3],109%
same,inhibition,[4],99.5%
COC(=O)c1c(NC(=O)c2ccc([N+](=O)[O-])o2)sc2c1CCN(C(C)C)C2,inhibition,PEG-3 [1],95%
same,inhibition,PEG-3 [2],99.1%
same,activity,[7],46.9%
same,activity,[8],88.7%
Cc1cc(C(=O)COC(=O)c2ccccc2Br)c(C)n1CC1CCCO1 (configuration not stated),inhibition,PEG-3 [1],95.8%
same,inhibition,PEG-3 [2],85.4%
same,activity,[7],68.1%
same,activity,[8],74.3%
CCn1c(C)cc(C(=O)COC(=O)c2ccccc2[N+](=O)[O-])c1C,inhibition,PEG-3 [1],99%
same,inhibition,PEG-3 [2],99%
same,activity,[7],94.7%
same,activity,[8],93.3%
O=C(Oc1ccc(F)cc1C(=O)/C=C/c1cccs1)c1cccc([N+](=O)[O-])c1,inhibition,[3],49.3%
same,inhibition,[4],40.3%
CC1CCCCN1S(=O)(=O)c1ccc(C(=O)N(CCCN(C)C)c2nc3ccc(Br)cc3s2)cc1 (configuration not stated),inhibition,PEG-3 [1],102%
same,inhibition,PEG-3 [2],102%
same,activity,[7],22.4%
same,activity,[8],17.7%
C[C@@H](NC(=O)c1coc(=O)c(Br)c1)c1ccccc1,inhibition,[3],77.6%
same,inhibition,[4],99.8% [at 19.8 µM]
CCn1c2ccccc2c2cc(/C=N/O)ccc21,inhibition,[3],114%
same,inhibition,[4],105%
COc1cc(/C=C2\SC(=O)N(CCNC(=O)c3sc4cc(F)ccc4c3Cl)C2=O)cc(OC)c1OC,inhibition,[3],27.5%
same,inhibition,[4],30.8%
N/C(=N\OC(=O)c1ccccc1)C(Cc1ccccc1)C(=O)NOC(=O)c1ccccc1 (configuration not stated),inhibition,PEG-3 [1],97.4%
same,inhibition,PEG-3 [2],99.1%
same,activity,[7],98%
same,activity,[8],97.8%
CCOc1cc(/C=N/N=C(N)N)ccc1OCc1ccc(Cl)cc1,inhibition,PEG-3 [1],99.3%
same,inhibition,PEG-3 [2],98.5%
same,activity,[7],70%
same,activity,[8],96.9%
